Rows were chosen to be rich in hits. Some 3.6% of all compounds tested hit in one or more screens of this group.
TGFb inhibitor = TGF-b pathway inhibition | hit rate 1.2% among 410,000 | HepG2 CAGA-GFP TGF-b/SMAD3 reporter, GFP fluorescence, 18 h; TGF-beta stimulated, 500 pg/mL final | Potency, µM (doses to about 46.1 µM), hits mostly inhibitors; also: nearly all actives have a fitted effect of over 65% in size
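HEPG2 CAGA-GFP reporter cells (1000/well, DMEM with 1% FBS) received compounds, then recombinant TGF-beta at 500 pg/mL final for 18 hours at 37 degrees C. Per-cell GFP summed per well was normalised to unstimulated and stimulated DMSO controls before curve fitting.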
Nrf2 inh = inhibitors of Nrf2 signaling | A549 ARE-Fluc reporter, luciferase luminescence, 18-24 h | hit rate 2.1% among 360,000 | Potency, µM (doses to about 46 µM), usual class: inhibitors; also: nearly all actives have a fitted effect of over 60% in size
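Nrf2 activity is the BugLite luminescence, read 15 min after reagent at room temperature, following CellTiter-Fluor cytotoxicity readout (30 min, 37C). Compound titrations were applied for 18-24 h to 5000 A549 ARE_Fluc cells/well in 5% FBS OPTI-MEM.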
HepG2 tox = HepG2 cytotoxicity, counter-screen for TGF-b inhibitors | hit rate 0.76% among 410,000 | Potency, µM (doses to about 46.1 µM), hits mostly cytotoxic | HepG2 CAGA-GFP viability, ATP luminescence, 18 h
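CellTiter-Glo luminescence gave cytotoxicity after 18 hours at 37 degrees C. The cells were HepG2 CAGA-GFP in 1% FBS DMEM, stimulated with 500 pg/mL TGF-beta after compound addition. %Activity was normalised to no-cell wells (complete cell-killing) and DMSO (no toxicity), and curves were fitted and classified.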
A549 tox = A549 cytotoxicity, counter-screen for Nrf2 inhibitors; AID 504648; A549 ARE-Fluc cells, CellTiter-Fluor viability, 18-24 h; hit rate 0.16% among 390,000; Potency, µM (top dose mostly 46 µM), hits mostly inhibitors
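A549 ARE-Fluc cells in 5% FBS OPTI-MEM, 5000 cells/well, rested 2 h then exposed to compounds in concentration-response for 18-24 h at 37 °C. Viability by CellTiter-Fluor fluorescence (Ex 405/Em 525) after 30 min; luciferase luminescence (BugLite, 15 min, RT) read afterwards.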
Nrf2 activator = activators of Nrf2 (ARE) signaling. AREc32 ARE-luciferase reporter (MCF7-derived line), luminescence, 24 h. Potency, µM (doses to about 46.1 µM), actives largely listed as activators. hit rate 0.31% among 410,000. AID 624171; also: nearly all actives have a fitted effect of over 65% in size
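Luminescent ARE reporter assay in AREc32_Fluc cells: overnight plating at 37 deg C, 24 hr compound incubation, Steady-Glo added, 30 min RT before reading.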
Each line names hits and unclear results; the compound was inactive in the other large screens. Calls follow the shape of the dose curve; as a rule, active = well fitted curve in the direction sought with a large enough effect; inconclusive = small, poorly fitted or top-dose-only effect, or another doubt; inactive = no such curve, though single readings can be large; an effect the other way counts as inactive or inconclusive.

CCCCNc1c(-c2cccc(-c3cc(C(C)=O)cs3)c2)nc2ccc(C)cn12	TGFb inhibitor inconclusive, Nrf2 inh inconclusive, HepG2 tox 18µM, A549 tox inconclusive
CC(=O)N1CC(C)Sc2ccc(S(=O)(=O)NCCc3ccc(C)cc3)cc21 (centres undefined)	Nrf2 inh 7.3µM
CN1CCN(C(=O)CCN2C(=O)/C(=C/c3ccccc3Cl)SC2=S)CC1	TGFb inhibitor inconclusive, Nrf2 inh inconclusive, A549 tox 20.6µM, Nrf2 activator inconclusive
Cc1cccc(NC(=O)c2ccc([N+](=O)[O-])s2)n1	TGFb inhibitor 14µM
O=C(Cn1ncc(Cl)c(Cl)c1=O)N1CCN(Cc2ccccc2)CC1	TGFb inhibitor inconclusive, Nrf2 inh inconclusive, A549 tox inconclusive, Nrf2 activator inconclusive
Cc1nnc2n(c1=O)C(CS(=O)(=O)c1ccccc1)CS2 (centres undefined)	none
O=C(Nc1ccccc1)c1cccc(N2C(=O)C3C4C=CC(C5CC45)C3C2=O)c1 (centres undefined)	Nrf2 inh 21µM
Cc1cc(-c2ccccc2)nc2[n+]1CCN2C	TGFb inhibitor inconclusive, Nrf2 inh 5.2µM
COc1cccc(S(=O)(=O)Nc2ccc(C(=O)Nc3ccncc3)cc2)c1	TGFb inhibitor inconclusive, Nrf2 inh inconclusive
O=C(CCCN1C(=O)S/C(=C\c2ccccc2)C1=O)NNC(=O)c1ccccc1O	Nrf2 inh 13µM
C=CCON/C(CCC)=C1\C(=O)C(C(=O)OC)C(C)(C)CC1=NC (centres undefined)	Nrf2 inh inconclusive
O=C(CSc1ncc2c(n1)-c1cc(Cl)ccc1N(Cc1ccccc1)S2(=O)=O)NCCc1ccccc1	Nrf2 inh inconclusive
O=C(Nc1ccc(S(=O)(=O)NCCc2ccccc2)cc1)c1ccco1	none
CC(C)(C)c1ccc(/C=N/NC(=O)Cc2c[nH]c3ccccc23)cc1	Nrf2 inh 26µM, A549 tox inconclusive
COc1ccc(NC(=O)C2CCC(N3C(=O)C4C5C=CC(C5)C4C3=O)CC2)cc1 (centres undefined)	none
O=C(c1cc(COc2cccc(C(F)(F)F)c2)on1)N1C[C@@H]2CCC[C@H]1C2	Nrf2 inh inconclusive
C/C(=N\Nc1nccnc1Cl)c1ccc(Cl)c(Cl)c1	TGFb inhibitor inconclusive, Nrf2 inh inconclusive, Nrf2 activator 14.1µM
O=C(CN1C(=O)S/C(=C\c2ccccc2)C1=O)NNC(=O)c1ccccc1O	none
Cc1c(CC(=O)N2CCN(C(=O)C3COc4ccccc4O3)CC2)c(=O)oc2cc(O)ccc12 (centres undefined)	none
C=CCCN([C@@H](C)C(=O)OC)S(=O)(=O)c1ccccc1Br	none
Cc1ccc(C(C[N+](=O)[O-])Sc2ccc(N)cc2)cc1 (centres undefined)	TGFb inhibitor 11µM, HepG2 tox 13µM, Nrf2 activator inconclusive
Cc1ccccc1NC(=O)c1ccc(F)c(S(=O)(=O)N2CCN(c3ccccn3)CC2)c1	none (no result: Nrf2 inh)
O=C(O)CCc1ccc(-c2ccccc2)n1CC(=O)Nc1cccc(C(F)(F)F)c1	none
O=C(NCCC1=CCCCC1)c1ccc(F)c(S(=O)(=O)N2CCOCC2)c1	none
COC(=O)c1ccccc1NC1=C/C(=N\S(=O)(=O)c2ccc(C(=O)O)cc2)c2ccccc2C1=O	TGFb inhibitor 8.9µM, HepG2 tox 16µM
O=C(Nc1nc(-c2ccccc2)cs1)C1CCCN(S(=O)(=O)c2ccccc2)C1 (centres undefined)	TGFb inhibitor inconclusive, Nrf2 inh 20.6µM
COC(=O)C1=C(C)NC(=O)/C1=C\c1cc(C)n(-c2ccccc2)c1C	none
CCOc1ccc(S(=O)(=O)Nc2ccc3c(c2)CCCN3S(=O)(=O)c2ccc(C)cc2)cc1	none (no result: Nrf2 inh)
Clc1ccc(C2=Nn3c(nnc3-c3cc(-c4ccccc4)n[nH]3)SC2)cc1	TGFb inhibitor inconclusive, HepG2 tox 16µM (no result: Nrf2 inh)
O=C(CCSCc1cnn(-c2ccccc2)c1-n1cccc1)NCc1ccc(Cl)cc1	TGFb inhibitor 16µM, Nrf2 inh inconclusive
CCN(CC)S(=O)(=O)c1ccc2c(c1)N(CC(=O)NCCCN1CCN(c3cc(Cl)ccc3C)CC1)C(=O)CO2	TGFb inhibitor inconclusive, HepG2 tox 13µM, A549 tox inconclusive
Cc1ccc(S(=O)(=O)/N=C2\C=C(Nc3cccc(C(=O)O)c3)C(=O)c3ccccc32)cc1	TGFb inhibitor 13µM
COc1ccc(-c2nc(NC(=O)c3ccc(OCC(=O)Nc4ccc(F)cc4)c(OC)c3)sc2C)cc1	Nrf2 inh 14.6µM, A549 tox inconclusive
COC(=O)c1ccc(NC(=O)c2ccc(CN3CCOCC3)cc2)cc1	TGFb inhibitor inconclusive, Nrf2 inh 9.2µM
C/C(=N\NC(=O)C1CCCC1)c1ccc(NC(=O)C(F)(F)F)cc1	TGFb inhibitor 11.2µM (no result: Nrf2 inh, A549 tox)
COc1ccc(NC(=O)[C@H](CCS(C)(=O)=O)N2Cc3ccccc3C2=O)c(OC)c1	none
COc1ccc(OCCN2CCN(C(=O)c3ccc(OC)cc3)CC2)cc1	TGFb inhibitor inconclusive, Nrf2 inh 10µM
O=c1cnn(Cc2c(Cl)cccc2Cl)c2ccccc12	Nrf2 inh inconclusive
COc1cc(C(=O)Nc2nc(-c3ccc(F)cc3)cs2)ccc1OCC(=O)N1CCOCC1	TGFb inhibitor inconclusive, Nrf2 inh 20.6µM
S=c1[nH]nc(COc2ccccc2)n1/N=C/C=C/c1ccco1	Nrf2 activator 13µM
O=C(Nc1ccc(Cl)c(C(F)(F)F)c1)C1Cc2c(-c3ccc4c(c3)OCO4)ccnc2O1 (centres undefined)	TGFb inhibitor 11µM (no result: Nrf2 inh, A549 tox)
O=C(Nc1ccc(OCc2ccccc2Cl)cc1)c1cccnc1	Nrf2 inh 9.2µM
COc1ccc(Cl)cc1NC(=O)COC(=O)CCc1cc(OC)c(OC)c(OC)c1	none
CC(C)[C@H](NC(=O)c1ccc(C(C)(C)C)cc1)C(=O)N1CCN(Cc2ccc3c(c2)OCO3)CC1	TGFb inhibitor inconclusive, Nrf2 inh 21µM, A549 tox inconclusive
CCNc1nc(NCC)nc(OCCNS(=O)(=O)c2cc(C)ccc2C)n1	none
COc1ccc(NC(=O)C/C(C)=N/NC(=O)c2ccncc2)c([N+](=O)[O-])c1	none
Cc1nc2c(OCCOc3ccccc3)cccn2c1N(C)C(=O)CCC1CCCC1	TGFb inhibitor inconclusive (no result: Nrf2 inh, A549 tox)
CCc1ccc(Nc2cc(C)nc3nc(Cc4ccc(Cl)cc4)nn23)cc1	TGFb inhibitor 12.6µM, Nrf2 inh inconclusive, A549 tox inconclusive
COC(=O)c1ccc([C@H](NC(=O)c2ccco2)[C@]2(C)C[C@H]2C2CCCCC2)cc1	TGFb inhibitor inconclusive
